How the values were obtained:
Assay in all cases: PBM binding z-score (relative to random genomic background probes); higher = stronger binding; sequences stand for … in GC…GCGATTGACAGCGTAGAATGAAGG
[1] = test system: FXR:RXRa (NR concentration 270 nM, RXRa partner concentration 90 nM)
Summary of the method: (§1)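 The probes on custom Agilent 4×180K protein-binding microarrays were double-stranded, with 34-nt variable regions bearing direct-repeat seeds, single-nucleotide variants, half-site ablations and random human genomic background sequences. Incubation lasted 1 h with ligand-free nuclear receptor dimers in PBS pH 7.4, 2% milk, 0.02% Triton X-100, 1 mM DTT, 0.2 mg/mL BSA and 0.4 mg/ml salmon testes DNA. Antibodies against each partner (one per run) detected bound dimers, and fluorescence scans were regression-normalized. Binding z-scores take the random background probes as reference.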

[2] = test system: LXRa:RXRa (NR concentration 270 nM, RXRa partner concentration 90 nM)
Summary of the method: as §1

[3] = test system: LXRa homodimer (NR concentration 270 nM)
Summary of the method: as §1

[4] = test system: LXRb:RXRa (NR concentration 270 nM, RXRa partner concentration 90 nM)
Summary of the method: as §1

[5] = test system: LXRb homodimer (NR concentration 270 nM)
Summary of the method: as §1

[6] = test system: PPARa:RXRa (NR concentration 270 nM, RXRa partner concentration 90 nM)
Summary of the method: as §1

[7] = test system: PPARg:RXRa (NR concentration 180 nM, RXRa partner concentration 90 nM)
Summary of the method: as §1

[8] = test system: PPARg:RXRa 270nM:90nM, anti-RXR (NR concentration 270 nM, RXRa partner concentration 90 nM)
Summary of the method: as §1

[9] = test system: PPARg:RXRa 30nM:10nM, anti-RXR (NR concentration 30 nM, RXRa partner concentration 10 nM)
Summary of the method: as §1

[10] = test system: PPARg:RXRa 90nM:30nM, anti-RXR (NR concentration 90 nM, RXRa partner concentration 30 nM)
Summary of the method: as §1

[11] = test system: PPARg:RXRa DBDmut IVT, anti-RXR (DBD mutation: RXRa K156A/R161A, NR concentration 270 nM, RXRa partner concentration 90 nM)
Summary of the method: as §1

[12] = test system: PPARg:RXRa IVT, anti-PPARg (NR concentration 270 nM, RXRa partner concentration 90 nM)
Summary of the method: as §1

[13] = test system: PPARg DBDmut:RXRa IVT, anti-PPARg (DBD mutation: PPARg1 K132A/R137A, NR concentration 270 nM, RXRa partner concentration 90 nM)
Summary of the method: as §1

[14] = test system: PPARg DBDmut IVT, anti-PPARg (DBD mutation: PPARg1 K132A/R137A, NR concentration 270 nM)
Summary of the method: as §1

[15] = test system: PPARg homodimer (NR concentration 180 nM)
Summary of the method: as §1

[16] = test system: PXR:RXRa (NR concentration 270 nM, RXRa partner concentration 90 nM)
Summary of the method: as §1

[17] = test system: PXR homodimer (NR concentration 270 nM)
Summary of the method: as §1

[18] = test system: RARa:RXR (NR concentration 270 nM, RXRa partner concentration 90 nM)
Summary of the method: as §1

[19] = test system: RARa homodimer (NR concentration 270 nM)
Summary of the method: as §1

[20] = test system: RARb:RXRa (NR concentration 270 nM, RXRa partner concentration 90 nM)
Summary of the method: as §1

Sequence | PBM binding z-score [1] | PBM binding z-score [2] | PBM binding z-score [3] | PBM binding z-score [4] | PBM binding z-score [5] | PBM binding z-score [6] | PBM binding z-score [7] | PBM binding z-score [8] | PBM binding z-score [9] | PBM binding z-score [10] | PBM binding z-score [11] | PBM binding z-score [12] | PBM binding z-score [13] | PBM binding z-score [14] | PBM binding z-score [15] | PBM binding z-score [16] | PBM binding z-score [17] | PBM binding z-score [18] | PBM binding z-score [19] | PBM binding z-score [20]
ATCTCTAGGTAACCAAGGTCAGTGAATGCCGAAC | 1.59 | 2.3 | 1.46 | 1.91 | 0.895 | 2.72 | 1.79 | 1.92 | 0.476 | 1.39 | 4.04 | 3.81 | 1.28 | 1.3 | 1.93 | 2.47 | 1.21 | 2.26 | 2.02 | 2.7
CCTTACGGGGCAAGGTTATAGCACGGGTGGTACG | 0.333 | 0.325 | -0.577 | 0.153 | -0.736 | 1.33 | 0.791 | 0.819 | -0.199 | 0.442 | -0.0352 | 0.442 | -0.313 | -0.783 | 0.309 | 0.145 | -0.13 | 0.546 | 0.0698 | 1.78
AGAATGAGGTTACCAAAGATCAGCGAAACGCTTG | 1.92 | 6.09 | -0.342 | 3.38 | -0.405 | 3.24 | 2.63 | 2.59 | 0.865 | 1.64 | 4.05 | 3.33 | 1.77 | 0.58 | 0.597 | 1.32 | -0.226 | 2.13 | 0.0511 | 2.08
TCATATAGGTAAACGGTGAAAGTCGGTGTGGTAA | 0.188 | 0.878 | 0.118 | 0.712 | -0.229 | 2.17 | 2.41 | 4.15 | 4.43 | 4.57 | 4.37 | 3.34 | 1.61 | 0.702 | 0.811 | 0.39 | 0.405 | 0.111 | 0.67 | 0.522
AGTCAAAGTTCACCAGGTAACGTAAGATTCAGCT | 6.31 | 5.59 | 3.52 | 3.85 | 1.05 | 5.19 | 6.96 | 6.68 | 3.83 | 6.1 | 1.37 | 4 | 1.09 | 1.39 | 3.02 | 4.67 | 2.63 | 4.15 | 1.72 | 5.18
AATACAGGGTCATCGTAGGCCAGTGTACGCACAG | 6.9 | 6.17 | 2.35 | 4.64 | 1.16 | 5.62 | 6.48 | 5.88 | 3.01 | 4.66 | 2.67 | 4.1 | 1.31 | 0.904 | 2.51 | 4.95 | 0.408 | 5.01 | 1 | 4.35
ATCTCTAGGTAACAAGTTCAGTGTAAGAGAGGAC | 0.924 | 0.672 | 0.835 | 0.727 | 1.14 | 1.52 | 1.37 | 2.11 | 0.896 | 1.48 | 3.42 | 2.96 | 0.813 | 1.82 | 1.08 | 1.61 | 2.33 | 1.09 | 1.11 | 1.78
CAGACTAGGTCAAGAGGTCAAAGTCCGCTTCCCG | 7.03 | 6.1 | 5.88 | 5.69 | 1.64 | 6.29 | 8.59 | 7.74 | 5.99 | 7.54 | 7.08 | 7.26 | 0.894 | 0.414 | 5.61 | 6.21 | 1.93 | 7.55 | 0.913 | 5.39
TGAATGAGGTTAAAGATCCGGGAACGTGGCGTCG | 2.36 | 1.91 | -0.227 | 1.13 | 0.309 | 3.14 | 2.27 | 3.37 | 1.55 | 2.9 | 2.22 | 2.41 | 0.774 | 0.25 | 0.436 | 1.11 | -0.152 | 1.84 | -0.669 | 1.72
CCGCCTGGGGCAAGGTTACCATAACGCACAGCCA | 0.284 | 0.783 | -0.315 | 0.56 | -1.07 | 1.21 | 0.654 | 0.637 | -0.339 | 0.253 | -0.567 | 0.525 | -0.637 | -1.46 | 0.471 | 0.34 | -0.119 | 0.916 | -0.239 | 1.61
ATCTCTAGGAAACAAGTTCAGTGAAAGAGAGGAC | 0.431 | 0.902 | 0.383 | 0.587 | 0.528 | 0.467 | 0.409 | 0.0222 | 0.37 | -0.00536 | -0.477 | 0.373 | 0.113 | 0.509 | 0.901 | 1.24 | 1.82 | 0.58 | 0.878 | 1.17
CGTCCACGGTCATAGGAGGTCAGTGAAGACAGAT | 2.58 | 4.52 | 2.1 | 2.15 | -0.643 | 2.16 | 0.881 | 0.977 | -0.0793 | 0.32 | 0.0707 | 2.02 | -0.535 | -1.15 | 1.73 | 3.88 | 0.754 | 2.6 | 0.207 | 3.65
AGAACGAGGGCAATGAGTTGATGGCACGGGTGGC | 0.145 | 0.254 | -0.585 | -0.493 | -0.436 | 1.25 | 1.29 | 0.598 | -0.239 | 0.238 | 3.36 | 2.88 | 1.3 | -0.157 | -0.0227 | 1.19 | 3.75 | 0.0282 | -0.254 | 1.99
TAGCCCAGGTCATTCAGGGGCCAGTATAGAAAGC | 5.03 | 4.14 | 0.808 | 2.98 | 0.952 | 3.9 | 2.2 | 2.46 | 0.688 | 1.57 | 0.643 | 2.16 | -0.0273 | 0.498 | 2.32 | 3.28 | 0.378 | 3.94 | 0.0689 | 3.67
TCTATTAGTTGATTAGGGCAGCCGAAACAGCGGA | 0.608 | 0.627 | 0.0696 | 0.52 | 0.663 | 1.01 | 0.0121 | 1.92 | 3.66 | 2.93 | 1.91 | 1.17 | 1.45 | 0.97 | 0.935 | 0.355 | 0.226 | 0.394 | 0.461 | 0.624
